Most compounds without a hit are left out; they make up all but 11% or so of the library.
IMPase Li inh: membrane-permeable IMPase blocker, potentiated with lithium | CHO-M1 cells, IP1 TR-FRET (IP-One), carbachol + lithium | Potency, µM (titrated, usually from 59.4 µM), without a hit: top-dose activity, negative = IMPase inhibition, hits mostly inhibitors | hit rate 0.35% among 210,000; active = well fitted inhibition curve with a large enough effect; inconclusive = small, poorly fitted or top-dose-only effect; inactive = no such curve, though single readings can be large or run the other way;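 also: IP1 builds up when IMPase is blocked and the TR-FRET signal falls; potency is read from the fitted curve at half-maximal effect; plate controls were basal vehicle for no effect and high inhibitor control for full effect; nearly all actives have a fitted effect of over 50% in size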
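CHO cells stably expressing M1 receptor (2000/well) were cultured 16–30 h, then exposed to compounds with a small lithium addition for 30 min at 37C. IP1 was measured by TR-FRET competition; AC50 from Hill fits.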
IMPase inh: IMPase inhibition in cells. inhibition (IP1 accumulation), % at 46.1 µM. AID 901. 120,000 tested, under 10 active. P97697. CHO-M1 cells, IP1 accumulation, HTRF TR-FRET ratio; active = well fitted curve in the direction sought with a large enough effect in the signal ratio, not every such curve was filed as active; inconclusive = small, poorly fitted or top-dose-only effect, or a change in a side signal; inactive = no such curve, though single readings can be large or run the other way; the % refers to the signal ratio;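 also: cells stimulated with carbachol in lithium chloride buffer; plate controls were DMSO basal wells for no effect and reference inhibitor wells for full effect; higher means more IMPase inhibition seen as more IP1 and lower FRET ratio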
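CHO-M1 cells (CHO stably expressing M1 receptor), compound up to 46 uM final, stimulated with carbachol (50 uM as added) in buffer with 50mM LiCl, pH 7.4, 30 min at 37C. Cytosolic IP1 read by TR-FRET; AC50 from Hill fits.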
HPGD block: inhibitors of human 15-hydroxyprostaglandin dehydrogenase (HPGD). purified HPGD, NADH fluorescence kinetic, PGE2 substrate. Potency, µM, inactives show at the highest dose activity change, negative = inhibition, usual class: inhibitors. hit rate 4.3% among 150,000. P15428; also: potency is read from the fitted curve at half-maximal effect
Target sequence (P15428 whole entry, looked up): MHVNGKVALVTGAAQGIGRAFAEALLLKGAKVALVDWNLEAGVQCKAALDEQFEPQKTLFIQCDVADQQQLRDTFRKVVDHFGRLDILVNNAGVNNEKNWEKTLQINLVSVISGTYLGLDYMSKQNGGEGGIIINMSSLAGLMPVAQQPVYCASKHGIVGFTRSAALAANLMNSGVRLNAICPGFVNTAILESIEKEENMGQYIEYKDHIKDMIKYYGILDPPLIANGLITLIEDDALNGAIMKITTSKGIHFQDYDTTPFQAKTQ
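20 nM HPGD preincubated 15 min at room temperature with compound in 50 mM Tris-HCl pH 8, 0.01% Tween 20. Started with 1 mM NAD+ and 30 uM prostaglandin E2; NADH fluorescence (360/450 nm) read 5 times over 30-s intervals, last minus first.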
PNC inhibitor: blocks assembly of the perinucleolar compartment | PC3M PTB-GFP, PNC prevalence imaging, 16 h; stronger effect = lower value | activity change (PNC), negative = inhibition, % at 10 µM | hit rate 3.1% among 140,000;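 active = readout at or below -70, meaning at least 70% loss of cells showing the perinucleolar compartment, a nuclear body marking cancer cells; inconclusive = readout between -30 and a set limit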;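 also: plate controls were DMSO wells for no effect and camptothecin positive control wells for full effect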
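Compounds are pinned in duplicate onto adhered PC3M cells stably expressing GFP-tagged PTB and incubated 16 h at 37 C. Cells are then fixed, nuclei stained with Hoechst, and PNC-positive cells counted.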
ALDH1A1 block: ALDH1A1 (human) enzyme inhibition; Purified ALDH1A1, NADH fluorescence, propionaldehyde substrate; Potency, µM (highest dose often 75.3 µM), for inactives: at the top dose activity, negative = inhibition, actives largely listed as inhibitors; hit rate 7.3% among 220,000; AID 1030;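 also: potency is read from the fitted curve at half-maximal effect; plate controls were no enzyme wells and a reference inhibitor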
Target sequence (P00352 whole entry, looked up): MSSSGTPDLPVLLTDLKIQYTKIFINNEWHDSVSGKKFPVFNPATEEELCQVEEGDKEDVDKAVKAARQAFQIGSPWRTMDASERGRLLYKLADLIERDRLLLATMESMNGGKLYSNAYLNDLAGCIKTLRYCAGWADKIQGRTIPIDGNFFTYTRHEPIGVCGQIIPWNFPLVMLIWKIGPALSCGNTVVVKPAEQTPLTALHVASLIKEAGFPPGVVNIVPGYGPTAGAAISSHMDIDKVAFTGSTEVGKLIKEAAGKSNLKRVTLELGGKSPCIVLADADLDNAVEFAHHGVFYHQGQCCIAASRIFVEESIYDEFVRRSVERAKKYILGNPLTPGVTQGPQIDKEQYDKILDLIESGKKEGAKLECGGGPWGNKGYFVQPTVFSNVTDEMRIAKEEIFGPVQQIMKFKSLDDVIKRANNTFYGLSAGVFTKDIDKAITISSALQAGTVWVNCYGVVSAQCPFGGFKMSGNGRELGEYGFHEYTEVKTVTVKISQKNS
* hit, by the source's call; ? = inconclusive; . = not tested or not shown; [ ] = remark or other dose. Unless noted, calls follow the shape of the dose curve; as a rule, active = well fitted inhibition curve with a large enough effect (not every such curve was filed as active); inconclusive = small, poorly fitted or top-dose-only effect, or another doubt; inactive = no such curve, though single readings can be large or run the other way. Unless noted, % is scaled to controls: 0 for no effect and ±100 for the full control effect.

SMILES	IMPase Li inh	IMPase inh	HPGD block	PNC inhibitor	ALDH1A1 block
COc1ccc(-c2nc3cnc(OC)nc3n(C)c2=O)cc1	12.2%	.	.	.	?
O=C(/C=C/c1cccc([N+](=O)[O-])c1)NCC1CCCO1 (configuration not stated)	16.8%[38.3 µM]	-15.9[1.84 µM]	6.31µM*	6.0	14.1µM*
C/C=C(\C)[C@H](O)C[Si](C)(C)c1ccccc1	11.3%	.	-10.4%	.	8.2%
Cc1ccc(C(=O)c2cnc3ccccc3c2-c2ccccc2)cc1	8.1%[38.3 µM]	-4.8	-15.1%	68.3	12.6µM*
S=c1[nH]nc(Cc2noc3ccccc23)n1-c1ccc(Cl)cc1	-6.5%	.	.	.	-7.3%
O=C(COc1ccc(OCc2ccccc2)cc1)NN=C1CCCC1	9.2%	.	.	.	8.91µM*
Cc1ccc(-c2csc(N(C)C(=O)c3c(C)nn(-c4ccccc4)c3Cl)n2)cc1	28.6%[38.3 µM]	-2.3[1.84 µM]	-17.5%	-98.7*	-9.0%
C=CC[C@@H]1C=C[C@H](Oc2ccc(C)cc2)[C@H](COC(=O)NCc2cccc3ccccc23)O1	.	.	.	.	-3.9%[13.5 µM]
Cc1ccc(N2C(=O)CN(Cc3cccs3)C2=S)cc1C	3.9%	.	.	.	14.2%
O=C(CSc1nnc(CNc2ccc(F)cc2)n1CC1CCCO1)Nc1ccccc1 (configuration not stated)	8.5%	21.5	-4.1%	?	?
COc1ccc(CCN2C(=NC(=O)CC(C)C)SC3CS(=O)(=O)CC32)cc1 (configuration not stated)	32.2%[38.3 µM]	2.9	0.2%	?	?
CCCCCOC(=O)CSc1nc2sc3c(c2c(=O)n1Cc1ccccc1)CC(C)(C)OC3	.	-1.3	.	.	.
CCC(/C=C/C(C)C1CCC2C3CC=C4CC(O)CC[C@@]4(C)C3CC[C@@]12C)C(C)C (some centres not stated)	-4.4%	.	-5.4%	.	-3.3%
CCOC(=O)c1ccc(NS(=O)(=O)c2cccc3nsnc23)cc1	34.1%[38.3 µM]	6.4	-18.8%	-11.5	?
O=C(CSc1ccccn1)N/N=C/c1ccccc1[N+](=O)[O-]	4.1%	2.4	-8.1%	-9.5	?
C[C@](O)(c1ccccc1)c1nccc2ccccc12	1.9%	.	-7.3%	.	8.9%[13.5 µM]
N#Cc1cccc(NC(=O)N2CCCC3(CCN(C(=O)c4cccc(F)c4)CC3)C2)c1	12.6%	.	-4.3%	.	-10.8%
O=C(Cc1ccccc1)Nc1ccc2c(c1)CCC2	-12.3%	.	.	.	-1.9%
CCCCC(=O)NC(=S)Nc1nnn(CCC)n1	-12.2%	.	.	.	0.501µM*
COc1ccc(CNC(=O)CSc2nc(-c3ccc(OC)c(OC)c3)cc(C(F)(F)F)n2)cc1	.	-8.4	.	.	.
COc1cccc2cc(C(=O)N3CCN(C45CC6CC(CC(C6)C4)C5)CC3)c(=O)oc12	29.0%[38.3 µM]	0.7	-28.0%	?	?
COc1ccc2c(c1)c1ccccc1n2C	32.5%[38.3 µM]	-3.9	?	?	?
O=C(NC1CCCCC1)N(C1=NCCCCC1)c1ccc(Br)cc1	9.2%	5.4	-15.4%	-23.6	6.4%
CC(=O)Nc1cccc(-c2csc(NCc3ccco3)n2)c1	30.9%[38.3 µM]	-1.4	-23.9%	40.7	12.6µM*
Cc1cc(NC(=O)c2cccc(F)c2)no1	-2.6%[38.3 µM]	0.3	-9.7%	-8.3	-0.6%
SMILES	IMPase Li inh	IMPase inh	HPGD block	PNC inhibitor	ALDH1A1 block
Cc1ccc(S(=O)(=O)/N=C2\SC(CC(=O)Nc3ccc(F)cc3)C(=O)N2c2ccccc2)cc1 (configuration not stated)	-5.4%	.	-19.5%	20.2	5.62µM*
CSc1nc2sc3c(c2c(=O)n1C)CCC(C)C3 (configuration not stated)	6.3%[38.3 µM]	-1.9	-11.5%	13.5	25.1µM*
CCN(CC)S(=O)(=O)c1ccc(-c2csc(C)n2)cc1	.	.	.	.	25.1µM*
O=C1c2cccnc2C(Nc2ccccc2)N1Cc1ccco1 (configuration not stated)	23.0%[38.3 µM]	8.9	?	48.6	22.4µM*
CCn1c(=O)cc(SCC(=O)NCc2ccc(C)o2)c2ccccc21	-2.7%[38.3 µM]	-17.8	28.2µM*	15.1	-7.6%
[O-][n+]1c2c(c3c4non(O)c4ccc31)CCCC2	30.2%[38.3 µM]	5.5	7.94µM*	10.6	-12.0%
Oc1ccc(C2C(c3ccccc3)=NN=C(c3ccc(Cl)cc3)N2O)c(O)c1 (configuration not stated)	4.0%	.	-3.9%	-19.8	11.2µM*
CC1=C(C(=O)N(C)C)C(c2ccc(C)s2)NC(=S)N1 (configuration not stated)	-9.9%	.	.	.	25.1µM*
COC(=O)c1ccc(C#CC(NP(=O)(c2ccccc2)c2ccccc2)c2ccccc2)cc1 (configuration not stated)	13.3%	.	25.1µM*	.	?
CCOC(=O)C1=C(CC)Nc2ccccc2N=C1NC(=O)c1ccc(S(=O)(=O)N(C)C)cc1	30.0%[38.3 µM]	10.4	-23.7%	?	?
O=C(O)c1cc(-c2cccnc2)nc2ccc(Br)cc12	2.82µM*	.	.	.	4.7%
O=S(=O)(Nc1ccc(C(F)(F)F)cc1)c1ccc2c(c1)OCCO2	.	-6.1	.	.	.
Cc1ccccc1-c1cc(C(=O)Nc2sc(C(=O)OC(C)C)c(C)c2C#N)c2ccccc2n1	10.2%[38.3 µM]	11.5	15.8µM*	?	8.91µM*
Cc1cc(-c2csc(NCc3ccccc3)n2)c(C)n1C	16.9%	.	.	.	20µM*
NNc1cc(C(=O)O)ccc1Cl	.	.	.	.	22.4µM*
Cc1ccc(NC2=C/C(=N/S(=O)(=O)c3cccs3)c3ccccc3C2=O)cc1	22.0%	.	-2.9%	-100.9*	12.2%
Cc1cc(-c2n[nH]c(=S)n2/N=C/c2ccccc2[N+](=O)[O-])n[nH]1	-2.5%	.	-25.5%	-16.0	3.7%
Cc1ccc(CCNC(=O)Cn2cccc2)cc1	-1.0%[38.3 µM]	1.8	14.1µM*	21.5	-10.0%
CSc1nnc2c(n1)OC(c1cccc(O)c1Cl)Nc1ccccc1-2 (configuration not stated)	.	3.9	.	.	.
COC(=O)c1ccc2nc(C)cc(Nc3ccc(N(C)C)cc3)c2c1	12.5%	.	-1.9%	-118.9*	?
CCN(CC)c1ccc(/C=N/N2CCN(Cc3ccccc3)CC2)c(O)c1	13.2%	.	-15.5%	59.6	?
O=C(NC1CCCCCCC1)c1cc(F)c(F)cc1Cl	3.5%	.	.	.	-13.4%
COc1ccc(-n2c(=S)[nH]c3cc(C(=O)NCc4ccco4)ccc3c2=O)cc1OC	-16.8%[38.3 µM]	0.3	-13.0%	-21.9	0.112µM*
Cc1sc2c(c1C)CN(Cc1ccncc1)CN2C(=O)c1ccco1	24.3%[38.3 µM]	3.9	-22.0%	-17.6	25.1µM*
O=C1c2ccccc2CC1Sc1nnc(-c2ccccn2)o1 (configuration not stated)	-20.2%[38.3 µM]	-0.5	?	13.1	3.16µM*
O=C(NCc1cccs1)C1CCCN(S(=O)(=O)c2ccc3c(c2)OCO3)C1 (configuration not stated)	.	8.2	.	?	-4.4%
Cn1cccc1/C=C1\SC(=S)N(CC(=O)O)C1=O	12.9%	.	28.2µM*	42.1	-5.2%
CCCCn1nnnc1SCC(=O)c1ccc(C)c(C)c1	.	16.5	.	6.2	7.94µM*
Cc1ccc(-n2sc3ccccc3c2=O)cc1S(=O)(=O)N1CCCCC1	9.4%[38.3 µM]	5.1	1µM*	?	2.24µM*

Assay outcomes as filed in PubChem.
